In PubChem BioAssay AID1159580 (chemical genetic matrix, 2015):
Among all 5,500 compounds or so, about 2,000 (36%) were called active. Roughly 18% stayed inconclusive and do not appear here. This is one part of the list. Unmarked numbers belong to inactive results. Rule as the data show it: active = normalized growth mostly below about 0.91 (no sharp cut-off); inconclusive = no clear call, values can overlap the other calls; inactive = mostly above about 0.92.

Test: chemical genetic growth profiling, strain panel (AID 1159580);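 also: tested at 20 µM; growth read once vehicle control cultures reached saturation at 30 °C; 1 = growth at the plate median or of vehicle wells; lower values mean less growth of the strain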
Settings: S. cerevisiae deletion strains, growth OD

N#Cc1ccc(NC(=O)Nc2cccc3ccccc23)cc1
normalized growth (locus YAR019C, strain CDC15, hits give low values): 0.965
normalized growth (locus YBL105C, strain PKC1, hits give low values): 0.974
normalized growth (locus YBR135W, strain CKS1, hits give low values): 0.96
normalized growth (locus YBR136W, strain MEC1, hits give low values): 0.971
normalized growth (locus YBR160W, strain CDC28, hits give low values): 0.96
normalized growth (locus YDL017W, strain CDC7, hits give low values): 0.974
normalized growth (locus YDL028C, strain MPS1, hits give low values): 0.971
normalized growth (locus YDL101C, strain DUN1, hits give low values): 0.992
normalized growth (locus YDL108W, strain KIN28, hits give low values): 0.958
normalized growth (locus YDL132W, strain cdc53, hits give low values): 0.972
normalized growth (locus YDL214C, strain PRR2, hits give low values): 0.928
normalized growth (locus YDR052C, strain DBF4, hits give low values): 0.995
normalized growth (locus YDR054C, strain cdc34, hits give low values): 0.957
normalized growth (locus YDR226W, strain ADK1, hits give low values): 0.985
normalized growth (locus YDR477W, strain SNF1, hits give low values): 0.926
normalized growth (locus YER123W, strain YCK3, hits give low values): 0.919
normalized growth (locus YER133W, strain GLC7, hits give low values): 0.955
normalized growth (locus YFL009W, strain cdc4, hits give low values): 0.967
normalized growth (locus YFL029C, strain CAK1, hits give low values): 0.968
normalized growth (locus YFR003C, strain YPI1, hits give low values): 0.968
normalized growth (locus YFR019W, strain FAB1, hits give low values): 0.932
normalized growth (locus YFR028C, strain CDC14, hits give low values): 0.958
normalized growth (locus YGR040W, strain KSS1, hits give low values): 0.921
normalized growth (locus YGR052W, strain FMP48, hits give low values): 0.979
normalized growth (locus YGR092W, strain DBF2, hits give low values): 0.923
normalized growth (locus YHR030C, strain SLT2, hits give low values): 0.938
normalized growth (locus YHR079C, strain IRE1, hits give low values): 0.924
normalized growth (locus YHR082C, strain KSP1, hits give low values): 0.986
normalized growth (locus YHR205W, strain SCH9, hits give low values): 0.89
normalized growth (locus YIL147C, strain SLN1, hits give low values): 0.963
normalized growth (locus YJL095W, strain BCK1, hits give low values): 0.962
normalized growth (locus YJL128C, strain PBS2, hits give low values): 0.955
normalized growth (locus YJL157C, strain FAR1, hits give low values): 0.929
normalized growth (locus YJR016C, strain ILV3, hits give low values): 0.966
normalized growth (locus YJR066W, strain TOR1 (second series), hits give low values): 0.903
normalized growth (locus YJR066W, strain TOR1, hits give low values): 0.972
normalized growth (locus YKL048C, strain ELM1, hits give low values): 0.949
normalized growth (locus YKL067W, strain YNK1, hits give low values): 0.941
normalized growth (locus YKL101W, strain HSL1, hits give low values): 0.916
normalized growth (locus YKL193C, strain SDS22, hits give low values): 0.963
normalized growth (locus YKL203C, strain TOR2, hits give low values): 0.998
normalized growth (locus YLR113W, strain HOG1, hits give low values): 0.832 (active)
normalized growth (locus YLR133W, strain CKI1, hits give low values): 0.913
normalized growth (locus YLR403W, strain SFP1, hits give low values): 0.892
normalized growth (locus YML070W, strain DAK1, hits give low values): 0.901
normalized growth (locus YMR001C, strain CDC5, hits give low values): 0.967
normalized growth (locus YMR205C, strain PFK2 (second series), hits give low values): 0.939
normalized growth (locus YMR277W, strain FCP1, hits give low values): 0.966
normalized growth (locus YNL006W, strain LST8, hits give low values): 0.978
normalized growth (locus YNL020C, strain ARK1, hits give low values): 0.917
normalized growth (locus YNL161W, strain CBK1, hits give low values): 0.963
normalized growth (locus YNL183C, strain NPR1, hits give low values): 0.943
normalized growth (locus YNL207W, strain RIO2, hits give low values): 0.968
normalized growth (locus YNL222W, strain SSU72, hits give low values): 0.967
normalized growth (locus YNL307C, strain MCK1 (second series), hits give low values): 0.925
normalized growth (locus YOL078W, strain AVO1, hits give low values): 0.972
normalized growth (locus YOL136C, strain PFK27, hits give low values): 0.91
normalized growth (locus YOR061W, strain CKA2, hits give low values): 0.929
normalized growth (locus YOR119C, strain RIO1, hits give low values): 0.966
normalized growth (locus YOR231W, strain MKK1, hits give low values): 0.887
normalized growth (locus YOR329C, strain SCD5, hits give low values): 0.976
normalized growth (locus YPL031C, strain PHO85, hits give low values): 0.92
normalized growth (locus YPL153C, strain RAD53, hits give low values): 0.925
normalized growth (locus YPL204W, strain HRR25, hits give low values): 0.909
normalized growth (locus YPL209C, strain IPL1, hits give low values): 0.967
normalized growth (locus YPL256C, strain CLN2, hits give low values): 0.872
normalized growth (locus YPR025C, strain CCL1, hits give low values): 0.967
normalized growth (locus YPR106W, strain ISR1, hits give low values): 0.958
normalized growth (locus YPR111W, strain DBF20, hits give low values): 0.952
normalized growth (strain NNK1, hits give low values): 0.967
normalized growth (strain TSCII, hits give low values): 0.969
